This excerpt belongs to a sample that is enriched for hits.
RT RNaseH block: inhibitors of HIV-1 reverse transcriptase RNase H | P04585 | RT-RNase H RNA/DNA duplex cleavage, fluorescence | inhibition, % at 10 µM | 1.9% of 65,000 active; in the data active = inhibition above about 50%
Hits are given with their value; . = inactive.

SMILES	RT RNaseH block
COc1cccc2cc(C(=O)n3ccc(C)n3)c(=O)oc12	.
Cc1ccc(F)c(NC(=O)C2CCCCC2C(=O)O)c1 (configuration not stated)	.
CCn1c(SCC(=O)c2ccc(F)cc2)nnc1-c1ccoc1C	.
Cc1oc(-c2ccc(F)cc2)cc1-c1nn2c(-c3ccoc3C)nnc2s1	63
CC(C)Oc1ccc(Cc2c(O)nc(NCCCN(C)C)[nH]c2=O)cc1	.
O=C(NCc1ccccn1)C1CCC(=O)N1C1CCCC1 (configuration not stated)	.
CCCCCOc1ccc(C(=O)NC(C(=O)O)C(C)C)cc1 (configuration not stated)	.
N#Cc1c(N)nc2c(c1-c1ccco1)CCCCC2	.
CCOC(=O)c1ccccc1NC(=O)CSc1nc2ccccc2o1	.
CCCOc1cccc(C2C(C(=O)c3ccc(C)o3)=C(O)C(=O)N2CCCN(C)C)c1 (configuration not stated)	.
COc1cccc2cc3c(=O)n(-c4ccccc4)nc-3oc12	53
CCN(CC)C(=O)c1sc2nc(-c3cccs3)cc(-c3cccs3)c2c1N	52
Cc1cnc(-c2nnc(N(C)C(=O)c3cnccn3)s2)cn1	.
CC(C)Oc1ccc(C(=O)NC2CCS(=O)(=O)C2)cc1 (configuration not stated)	.
CCC1CCCCN1S(=O)(=O)c1ccc(C(=O)Nc2nnc(-c3cccs3)o2)cc1 (configuration not stated)	.
CCOc1ccc(C2CC(=O)NC(SCC(=O)OC)=C2C#N)cc1 (configuration not stated)	.
CCCc1cc(C(=O)Nc2sc(C)c(CC)c2C#N)no1	53
Cc1ccc(N2C(=O)CSC2c2cccnc2)cc1F (configuration not stated)	.
CCOC(=O)N1CCC(NC(=O)CCc2nc(-c3ccc(C)cc3)no2)CC1	.
Cc1nc(N2CCN(C)CC2)c2c(C)c(C(=O)Nc3ccc(F)cc3)sc2n1	.
Cc1ccc(NC(=O)c2ccc3c(c2)N(CC(=O)N2CCCCC2)C(=O)C(C)(C)O3)cc1	.
CCn1c(Cc2ccc(OC)cc2)nnc1SCC(=O)Nc1nc2ccccc2s1	.
COC(=O)c1c(NC(=O)C2CC2)sc2c1CCCC2	.
CCOC(=O)COn1c(=O)c(-c2ccc(OC)c(OC)c2)[n+]([O-])c2ccccc21	.
Cn1nnnc1SCC(=O)NC(=O)NCc1ccccc1	.
SMILES	RT RNaseH block
CO/N=C(\C(=O)N[C@@H]1C(=O)N2C(C(=O)O)=C(COC(N)=O)CS[C@H]12)c1ccco1	.
COc1cc(OC)c(C(=O)Nc2ncn[nH]2)cc1OC	.
O=C1c2ccccc2C(=O)N1C/C=C/CN1C(=O)c2ccccc2C1=O	.
COc1ccc(-c2c(=O)n(OCc3ccccn3)c3ccccc3[n+]2[O-])cc1OC	56
O=C(Nc1ccc2oc(=O)ccc2c1)c1cccnc1	.
N#CC1=C2SCN(Cc3ccco3)CN2C(=O)CC1c1c(F)cccc1Cl (configuration not stated)	.
COC(=O)c1ccccc1NS(=O)(=O)c1ccc(O)c(C(=O)O)c1	.
CC(=O)N(Cc1cc2cc(C)c(C)cc2n2nnnc12)CC1COCCO1 (configuration not stated)	.
CC(=O)N(Cc1ccc2c(c1)OCO2)C1CC(=O)N(CCc2ccccc2)C1=O (configuration not stated)	.
CC(=O)N=c1c(C#N)cc2c(=O)n3cccc(C)c3nc2n1CC(C)C	.
Cn1nnnc1SCC1=C(C(=O)O)N2C(=O)[C@@H](NC(=O)[C@H](O)c3ccccc3)[C@H]2SC1	61
CCN(CC)c1cccc(OC2=NS(=O)(=O)c3ccccc32)c1	55
NC(=O)c1c(NC(=O)CN2CCCC2)sc2c1CCCC2	.
C=CCn1c(Cc2csc(N)n2)nnc1SCC(=O)OCC	.
Cc1ccc2cc(C#N)c(SCC(=O)NCC3CCCO3)nc2c1 (configuration not stated)	.
O=C(CSc1nnc(CNC(=O)c2cccs2)o1)NCCc1ccccc1	.
COc1ccccc1NC(=O)CCc1nc(-c2cccs2)no1	.
O=C(c1cn(-c2ccccc2)nc1-c1cccs1)N1CCN(c2ccccn2)CC1	.
CCOC(=O)Cn1c(=O)oc2cc(S(=O)(=O)Nc3ccc(N(CC)CC)cc3C)ccc21	50
CC1CCCN(S(=O)(=O)c2ccc(C(=O)Nc3nnc(-c4ccccc4Cl)o3)cc2)C1 (configuration not stated)	.
Cn1c(C(=O)N2CCN(c3ccc(Cl)cc3)CC2)cc2c(=O)n(C)c3ccccc3c21	.
CCOC(=O)C1=C(NC(=O)c2ccc(Br)o2)Nc2ccccc2N=C1	.
Cc1onc(-c2ccccc2Cl)c1C(=O)Nc1sc2c(c1C#N)CCC2	.
CCn1c(=O)c(C(=O)Nc2cnccn2)c(O)c2ccccc21	.
Cc1ccc(S(=O)(=O)Nc2ccc3oc(=O)sc3c2)c(C)c1	60
SMILES	RT RNaseH block
O=C(NCC(=O)N(c1cccc(F)c1)C(C(=O)NCC1CCCO1)c1ccccc1)c1ccco1 (configuration not stated)	.
CCC(=O)NC1(C(F)(F)F)C(=O)Nc2c1c(=O)[nH]c(=O)n2Cc1ccco1 (configuration not stated)	.
CC(C)CCOc1ccc(Cl)cc1CN1CCOCC1	.
CC(C)(C)C(=O)NC1(C(F)(F)F)C(=O)Nc2c1c(=O)[nH]c(=O)n2Cc1ccco1 (configuration not stated)	.
O=C1CC(c2cccs2)c2cc3c(cc2N1)OCCO3 (configuration not stated)	.
O=C(CN1CCC(C(=O)c2ccc(Cl)cc2)CC1)Nc1ccc2c(c1)OCCO2	.
O=C(Nc1ccc(N2CCCC2)cc1)c1cccc(F)c1	59
Cc1ccc(-c2nnn(CC(=O)NCC3COCCO3)n2)o1 (configuration not stated)	.
COc1cccc(NC(=O)CSc2nc3c(c(-c4ccco4)c2C#N)CCCC3)c1	58
O=C(Cn1c(=O)n(CCCC(=O)NC2CCCC2)c(=O)c2ccccc21)NCCC1=CCCCC1	.
CNC(=O)C1C2C=CC3(O2)C1C(=O)N(CCOC)C3C(=O)NCc1ccc(OC)cc1 (configuration not stated)	.
O=C(O)c1cn[nH]c1-n1cnnn1	.
N#CC1=C2SCN(Cc3ccccc3)CN2C(=O)CC1c1ccccc1F (configuration not stated)	61
CCOc1ccc(N2CC(C(=O)Oc3ccccc3)CC2=O)cc1 (configuration not stated)	.
CCC1Oc2ccc(C)cc2N(CC(=O)N(Cc2cccnc2)Cc2ccc(C)o2)C1=O (configuration not stated)	50
CC(C)(C)C(=O)Nc1ccccc1C(=O)NCc1ccco1	.
Cc1oc(-c2ccccc2F)nc1CS(=O)(=O)CC(=O)NCc1ccco1	.
COc1cccc(OC)c1OCCCOc1c(OC)cccc1OC	.
Cc1cc(C)cc(OCC(=O)Nc2ccccc2C(=O)NCc2ccco2)c1	60
Cc1oc(-c2ccc(Cl)cc2)cc1-c1nn2c(-c3ccco3)nnc2s1	.
COc1ccc2c3c(cccc13)NN=C2C	57
Cc1[nH]c2ccc3c(ncn3CCC#N)c2c1C	.
O=C1CC(N2CCN(C/C=C/c3ccccc3)CC2)C(=O)N1Cc1cccs1 (configuration not stated)	.
CCN(CC)c1ccc(NC(=O)C2CCCN(S(=O)(=O)c3cnc[nH]3)C2)c(C)c1 (configuration not stated)	.
CCOC(=O)c1c(-c2ccco2)csc1N	56
Cc1ccc2nc(SCC(=O)NCC3CCCO3)c(C#N)cc2c1 (configuration not stated)	59
N#Cc1c(NC(=O)c2nc3ncccn3n2)sc2c1CCCCC2	.
N#Cc1c(N)nc2c(c1-c1cccnc1)CCCCC2	.
Cc1oc(-c2ccc(F)cc2)cc1-c1nn2c(-c3ccco3)nnc2s1	.
